# Records with an inconclusive call do not appear. A call without a number means that no potency is given here. Activity calls are given as the source filed them. Calls follow the shape of the dose curve; as a rule, active = well fitted activation curve with a large enough effect; inconclusive = small, poorly fitted or top-dose-only effect; inactive = no such curve, though single readings can be large or run the other way.
# Molecular target: Relaxin receptor 1 (Homo sapiens) (UniProt Q9HBX9)
# Experiment: qHTS Assay for Agonists of the Relaxin Receptor RXFP1: THP1 Hit Validation; also: nearly all actives have a fitted effect of over 60% in size
# Settings: THP1-RXFP1 cells, cAMP TR-FRET, 30 min; series mostly up to 115 µM
# How it was run: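 THP1 cells stably expressing RXFP1 were exposed to compounds for 30 min at 37C with PDE4 inhibitor Ro 20174. Lysate cAMP was read by HTRF, normalized to buffer and 29 nM porcine relaxin, with Hill-fit EC50.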
# Potency is read from the fitted curve at half-maximal effect.
# Relaxin receptor 1 (Homo sapiens), sequence (Q9HBX9 whole entry, looked up): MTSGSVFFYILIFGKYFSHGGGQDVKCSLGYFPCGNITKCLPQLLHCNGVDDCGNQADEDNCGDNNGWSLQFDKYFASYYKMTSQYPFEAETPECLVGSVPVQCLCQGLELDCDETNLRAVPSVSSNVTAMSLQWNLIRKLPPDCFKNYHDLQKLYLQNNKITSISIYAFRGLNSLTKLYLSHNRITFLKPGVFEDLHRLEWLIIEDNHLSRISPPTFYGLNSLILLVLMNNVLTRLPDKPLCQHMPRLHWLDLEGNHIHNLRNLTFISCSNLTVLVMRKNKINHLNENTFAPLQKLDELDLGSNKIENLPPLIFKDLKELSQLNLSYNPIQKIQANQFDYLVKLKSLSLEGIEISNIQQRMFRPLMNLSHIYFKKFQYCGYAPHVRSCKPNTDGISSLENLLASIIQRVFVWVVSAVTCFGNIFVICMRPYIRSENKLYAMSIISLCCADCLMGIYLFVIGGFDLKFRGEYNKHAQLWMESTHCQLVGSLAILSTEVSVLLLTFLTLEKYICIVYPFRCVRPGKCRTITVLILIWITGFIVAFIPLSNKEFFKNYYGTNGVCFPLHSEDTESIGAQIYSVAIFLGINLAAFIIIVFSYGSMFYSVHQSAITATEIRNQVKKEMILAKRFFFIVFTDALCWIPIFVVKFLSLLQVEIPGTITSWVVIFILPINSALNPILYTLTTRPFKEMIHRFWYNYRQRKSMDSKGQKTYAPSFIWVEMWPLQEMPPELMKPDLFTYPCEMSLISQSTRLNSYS
row,SMILES,Potency
1,Cc1ccc(C(=O)Nc2ccccc2C(N)=O)o1,inactive
2,CC1(C)Cc2nc3sc4c(SCC(=O)NC(c5ccccc5)c5ccccc5)ncnc4c3cc2CO1,3.88 µM (active)
3,CCC(Sc1ccc2nnc(-c3cccnc3)n2n1)C(=O)OC (stereo not drawn),19.4 µM (active)
4,CN(C)CCCn1c(SCC(=O)Nc2nc(-c3cccc(Br)c3)cs2)nc2ccccc2c1=O,inactive
5,COc1ccc(S(=O)(=O)N2CCOCC2)cc1NC(=O)CSc1nnc2ccccn12,6.9 µM (active)
6,O=C(O)c1cc(-c2ccc(Br)s2)nc2ccccc12,3.08 µM (active)
7,CCC(=O)Nc1ccc(-n2nnnc2SCC(=O)NNC(=O)c2ccco2)cc1,inactive
8,CCN(CC)S(=O)(=O)c1cccc(N=Nc2c(O)c3ccccc3oc2=O)c1,9.77 µM (active)
9,c1ccc(-c2nnc(-c3ccccn3)c(-c3ccccn3)n2)nc1,inactive
10,CC(C)n1c(SCC(=O)N2CCN(C(=O)c3ccco3)CC2)nc2c1c(=O)n(C)c(=O)n2C,6.9 µM (active)
11,CC1(C(=O)Nc2nc3ccccc3s2)CC1(Br)Br (stereo not drawn),inactive
12,CC(NC(=O)c1ccccc1NC(=O)c1ccco1)C(=O)O (stereo not drawn),inactive
13,CCOC(=O)c1sc(=NC(=O)c2ccc(S(=O)(=O)N(C)c3ccccc3)cc2)n(C)c1C,34.6 µM (active)
14,COc1ccc(/C=C2/SC(=O)N(CC(=O)Nc3cc(C)on3)C2=O)cc1OC,inactive
15,CC1CCCCN1C(=O)c1ccccc1NC(=O)c1ccco1 (stereo not drawn),inactive
16,Brc1ccc2ncnc(NCc3cccnc3)c2c1,48.9 µM (active)
17,COc1ccc(CN2C(=O)c3cccnc3C2=O)cc1S(=O)(=O)NC1CCCCC1C (stereo not drawn),27.5 µM (active)
18,O=C(O)CCNc1ccc(NCCC(=O)O)c2c1C(=O)c1ccccc1C2=O,inactive
19,N#Cc1c(N)nc(SCC(=O)C23CC4CC(CC(C4)C2)C3)c(C#N)c1-c1ccc(Cl)cc1,12.3 µM (active)

row,SMILES,Potency
1,COC(=O)C(C)Sc1ccc2nnc(-c3ccccc3)n2n1 (stereo not drawn),inactive
2,CCCC(=O)Nc1ncnc2c1ncn2[C@@H]1O[C@@H]2COP(=O)(O)O[C@H]2[C@H]1OC(=O)CCC,1.23 µM (active)
3,CC[n+]1ccc(/C=C/c2ccc(N(C)C)cc2)c2ccccc21,inactive
4,CCOP1(=O)OCC2OC(n3cnc4c(N)ncnc43)C(O)C2O1 (stereo not drawn),8.7 µM (active)
5,Nc1nnc(CC(=O)N/N=C/c2ccc(-c3ccc(Cl)cc3Cl)o2)s1,inactive
6,CCN(c1ccccc1)S(=O)(=O)c1ccc(OC)c(NC(=O)C2CC(=O)N(Cc3ccccc3)C2)c1 (stereo not drawn),inactive
7,O=C(O)c1cc(-c2ccco2)nc2ccc(Br)cc12,19.4 µM (active)
8,COc1ccc(Cl)cc1-c1n[nH]c(=S)o1,6.15 µM (active)
9,Cc1cc(C)c(C(=O)CSc2n[nH]c(=O)n2C2CC2)cc1C,inactive
10,O=C(Nc1ccccc1C(=O)NCc1ccco1)c1ccccc1,inactive
11,COc1ccc(Nc2ncc(C#N)c(N)n2)c(OC)c1,inactive
12,O=C(Nc1cccc(C(F)(F)F)c1)c1ccccc1NC(=O)C1CCCCC1,inactive
13,CC(C(=O)OCC(=O)N(C)C1(C#N)CCCCC1)N1C(=O)c2ccccc2C1=O (stereo not drawn),15.4 µM (active)
14,CN(CC(=O)Nc1ccccc1Cl)C(=O)COC(=O)Cc1c(F)cccc1Cl,inactive
15,NC(=O)c1ccccc1NC(=O)CC12CC3CC(CC(C3)C1)C2,inactive
16,CC1(C)O[C@@H]2[C@H](O1)[C@@H](COS(=O)(=O)O)O[C@H]2n1cnc2c(N)ncnc21,5.48 µM (active)
17,COc1cccc(CNC(=O)c2ccc(CS(=O)Cc3ccc(C)cc3)o2)c1 (stereo not drawn),inactive
18,Brc1ccc(-c2nn3c(-c4ccco4)nnc3s2)o1,17.3 µM (active)
19,COc1ccc(C(C)=O)cc1Cn1cnc2c(cnn2C)c1=O,13.8 µM (active)

# From PubChem BioAssay AID492949 (National Center for Advancing Translational Sciences (NCATS), 2010)
